# Data taken from PubChem BioAssay AID687030 (Broad Institute, 2013).
# Screen size: about 1,400 compounds; about 10 (0.7%) were called active. How the calls were made is not given here. Not all results are given here. Entries that show only a call come without a potency. Potency and affinity values are given separately.
# Assay: viability loss in BHK-21 cells – cell-based, plate reader, cherry-pick samples, cytotoxicity control, dose response (AID 687030);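 further: cells were exposed to compound for three days before reading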
# Details: series mostly up to 19.5 µM
row,SMILES,outcome
1,Cc1ccc(N(C)C(=O)N2CCN(S(=O)(=O)c3ccc(C)cc3)CC2)cc1,inactive
2,CCOC(=O)c1[nH]c2ccccc2c1NC(=O)c1ccc2c(c1)OCO2,inactive
3,Cc1cccc(N(C(=O)Cn2nnc3ccccc32)C(C(=O)NC(C)(C)C)c2ccsc2)c1 (stereo not drawn),inactive
4,O=C(CNC(=O)N1CC(=O)Nc2ccccc21)NCc1ccc(F)cc1,inactive
5,Cc1noc(C)c1S(=O)(=O)N(C)C[C@H]1OCCCC[C@@H](C)Oc2ccc(NC(=O)Nc3ccc4c(c3)OCO4)cc2C(=O)N([C@@H](C)CO)C[C@H]1C,inactive
6,CCOC(=O)c1[nH]c(C)c(C(=O)OCC(=O)N2CC(=O)Nc3ccccc32)c1C,inactive
7,CC1CCCCN1CCCNC(=O)c1ccc2nc(N3CCCCC3)sc2c1 (stereo not drawn),inactive
8,CCOC(=O)c1sc(NC(=O)c2ccncc2)c(C#N)c1C,inactive
9,CC(C)C(=O)Nc1nnc(S(=O)(=O)N2CCc3ccccc32)s1,inactive
10,Fc1ccc(CCN2CCN=C2Nc2ccccc2)cc1,inactive
11,CCC(C)[C@H]1COCCS(=O)(=O)N1Cc1ccc(Br)cc1 (stereo partly drawn),inactive
12,O=C(N[C@@H]1C=C[C@H](CC(=O)N2CCc3ccccc3C2)O[C@@H]1CO)C1CCC1,inactive
13,COc1cc2cc(CCCOC(=O)CCC(=O)O)oc(=O)c2cc1OC,inactive
14,CC1Cc2ccccc2N1S(=O)(=O)c1cnc(Cl)c(Br)c1 (stereo not drawn),inactive
15,O=C(O)c1cccc(-c2csc(C(O)c3ccc(F)c(F)c3)n2)c1 (stereo not drawn),inactive
16,O=C(O)c1ccccc1C(=O)NCc1c(Cl)cccc1Sc1ccc(Cl)cc1,inactive
17,COc1ccc(CCN2CC(C(=O)NCCc3cn[nH]c3)CCC2=O)cc1 (stereo not drawn),inactive
18,CNC(=O)C[C@H]1CC[C@@H]2[C@H](COc3ccc(NC(=O)c4ccc(F)c(F)c4)cc3C(=O)N2C)O1,inactive
19,COc1cc2c(cc1OC)CN(C(=O)CCOc1ccccc1C)CC2,inactive
20,N#Cc1cccnc1N1CCN(C(=O)c2ccccc2)CC1,inactive

row,SMILES,outcome
1,O=C(NCC[C@H]1CC[C@H](NS(=O)(=O)c2ccc(Oc3ccccc3)cc2)[C@@H](CO)O1)C1CC1,inactive
2,CCCCCc1c(-c2ccccc2OC)ncn1CCc1ccccc1OC,inactive
3,O=C(Nc1cccc(S(=O)(=O)N2CCCCCC2)c1)c1ccc2ccccc2n1,inactive
4,Cc1ccc(C(=O)O/N=C(\N)c2ccccn2)cc1,inactive
5,CCc1nc2ccc(C(=O)N(CC)CCN(C)C)cn2c1N(C)C(=O)c1cccc(OC)c1,inactive
6,C[C@@H]1CN([C@@H](C)CO)C(=O)c2cc(NS(=O)(=O)c3ccc(Cl)cc3)ccc2O[C@@H](C)CCCCO[C@H]1CN(C)CC1CC1,inactive
7,O=C(c1ccncc1)N1CCCC(N2CCN(c3cccc(C(F)(F)F)c3)CC2)C1 (stereo not drawn),inactive
8,O=C(c1cc(C2CC2)on1)N1CCCC(N2CCN(c3cccc(C(F)(F)F)c3)CC2)C1 (stereo not drawn),inactive
9,O=S(=O)(NCc1c(Cl)cccc1Oc1ccccc1)c1ccccc1,inactive
10,CCOc1ccc(C(=O)NCC(=O)N2CCCCCCC2)cc1,inactive
11,O=C(O)C[C@H]1C=C[C@@H](NC(=O)CCN2CCCCC2)[C@@H](CO)O1,inactive
12,CC1CCOC(c2coc3ccccc3c2=O)O1 (stereo not drawn),inactive
13,COc1ccc(Br)cc1[C@H]1[C@H]2C=CC[C@@H](C)[C@@H]2C(=O)N1Cc1ccccc1,inactive
14,O=C(Nc1cccc(-n2cnnn2)c1)C1CCCN(C(=O)Cc2cccc(Cl)c2)C1 (stereo not drawn),inactive
15,CC(C)CN(C(=O)c1cc(Cl)nc2ccccc12)c1c(N)n(Cc2ccccc2)c(=O)[nH]c1=O,inactive
16,O=C(O)[C@H]1[C@H](CO)[C@H]2Cn3c(ccc(/C=C/c4ccccc4)c3=O)[C@H]2N1C(=O)c1cnccn1,inactive
17,CN(CC(=O)Nc1ccc(F)cc1)C(=O)COC(=O)c1nc(Cl)ccc1Cl,inactive
18,CC(C)(C)OC(=O)CNC(=O)c1[nH]cnc1C(=O)N[C@@H](Cc1ccccc1)C(=O)OC(C)(C)C,inactive
19,CCOc1ncccc1C(=O)NNC(=O)c1cccc(S(=O)(=O)Nc2ccccc2OC)c1,inactive
20,COc1cccc(N2CCN(C(=O)c3cccc(NC4=NC5CS(=O)(=O)CC5S4)c3)CC2)c1 (stereo not drawn),inactive

row,SMILES,outcome
1,CC(=O)Nc1cccc2ncccc12,inactive
2,COc1cc(NC(C)=O)c2ncccc2c1Br,inactive
3,OC(COC(c1ccc(F)cc1)c1ccc(F)cc1)CN1CCCC1 (stereo not drawn),inactive
4,Cc1ccc(C(=O)Nc2ccc(CN3CCCCC3)cc2)c(C)c1,inactive
5,CN1CCC2CC1c1cc(-c3ccc(C(F)(F)F)cc3)ccc12 (stereo not drawn),inactive
6,O=C(C[C@@H]1CC[C@H]2[C@@H](COC[C@@H](O)CN2Cc2cccc(Cl)c2)O1)N1CCOCC1,inactive
7,O=C(C[C@H]1CC[C@H]2[C@@H](COC[C@@H](O)CN2Cc2cccc(C(F)(F)F)c2)O1)NCc1ccc(F)cc1,inactive
8,C[C@@H]1CCCCO[C@H](CN(C)S(=O)(=O)c2ccccc2)[C@@H](C)CN([C@@H](C)CO)C(=O)c2cc(NC(=O)CCCN(C)C)ccc2O1,inactive
9,COc1ccc(S(=O)(=O)N(C)C[C@@H]2Oc3ccc(NS(=O)(=O)c4ccccc4)cc3C(=O)N([C@H](C)CO)C[C@H]2C)cc1,inactive
10,CCNC(=O)C[C@H]1CC[C@H]2[C@@H](COC[C@@H](O)CN2Cc2ccc(Cl)c(Cl)c2)O1,inactive
11,CCNC(=O)C[C@H]1CC[C@H]2[C@@H](COC[C@H](O)CN2Cc2ccc(Cl)c(Cl)c2)O1,inactive
12,CCC1CN(S(=O)(=O)c2ccc3c(c2)NC(=O)CC(=O)N3)c2cc(Cl)ccc2O1 (stereo not drawn),inactive
13,Cc1cc(OCC(=O)NC(Cc2c[nH]c3ccc(O)cc23)C(=O)O)c2c(C)c(C)c(=O)oc2c1 (stereo not drawn),inactive
14,COc1cccc(CNC(=O)[C@@H]2CCCN2C(=O)[C@H]2CCCCN2C(=O)c2ccc(Cl)cc2)c1,inactive
15,CCCCn1c(N)c(N(CC)C(=O)c2cc(C)cc(C)c2)c(=O)[nH]c1=O,inactive
16,CC(C)CCC(O)(c1ccccc1)C(CN1CCOCC1)c1ccccc1 (stereo not drawn),inactive
17,C[C@@H]1CCCCO[C@H](CN(C)S(=O)(=O)c2ccc(Cl)cc2)[C@H](C)CN([C@H](C)CO)C(=O)c2cc(N(C)C)ccc2O1,inactive
18,C=CCOc1ccccc1CN1CCC(Cc2ccccc2)CC1,inactive
